AI-2 QS modul – modulates the Vibrio harveyi AI-2 quorum sensing system. Vibrio harveyi JMH597 AI-2 luminescence/OD600 ratio, 9 h; hits give low values; strain lacks LuxN and CqsS sensors; 0 = neutral-control median. actives 0.4% (n = 300,000). activity change, % at 7.5 µM; in the data active = activity change below about -75%, passing the limit was not always enough;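 note: luminescence divided by OD600 gain over 9 h not by final OD600 alone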
NTR1 ag – activates human neurotensin receptor 1. P30989. NTR1-U2OS beta-arrestin-GFP spot imaging, agonist mode. activation, % at 20 µM. actives 0.17% (n = 330,000);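 active = activation at or above 40% of the spot to cytoplasm intensity ratio, with at least 20 cells analyzed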;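 note: 0% = DMSO without peptide and 100% = 100 nM NTR1 peptide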
Target sequence (P30989 whole entry, looked up): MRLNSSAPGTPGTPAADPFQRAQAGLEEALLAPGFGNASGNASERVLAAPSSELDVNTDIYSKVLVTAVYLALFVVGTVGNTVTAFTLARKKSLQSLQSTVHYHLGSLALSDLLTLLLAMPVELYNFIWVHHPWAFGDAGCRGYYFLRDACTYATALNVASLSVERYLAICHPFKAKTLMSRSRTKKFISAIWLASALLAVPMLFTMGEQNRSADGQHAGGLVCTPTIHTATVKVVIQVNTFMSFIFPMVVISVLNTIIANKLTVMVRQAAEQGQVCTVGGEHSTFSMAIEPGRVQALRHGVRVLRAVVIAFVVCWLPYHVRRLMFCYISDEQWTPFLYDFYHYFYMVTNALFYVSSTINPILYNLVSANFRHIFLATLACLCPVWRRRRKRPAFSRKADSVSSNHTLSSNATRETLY
SUMO Mot1 rescue – SUMOylation pathway inhibition by Mot1-301 growth rescue. S. cerevisiae Mot1-301 growth rescue, ATP luminescence, 38.5C; percent above DMSO median, 100 means doubled. growth rescue, % at 18.8 µM. actives 1% (n = 320,000). AID 2716;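 active = every valid replicate shows activation above 250% relative to neutral control wells; inactive = the rest, any valid replicate at or below 250%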;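 note: OY570 slx delta 5 strain wells were the positive control but not used for scaling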
H9c2 protect – protects H9c2 cardiomyocytes from peroxide injury | H2O2 injury protection, ATPLite, 2 h | protection from H2O2 cell death, % at 20 µM | actives 0.63% (n = 360,000);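 active = compounds giving at least 50% protection of heart cells from peroxide-induced death in the single-dose screen, raw or plate-pattern-corrected value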;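 note: 0% = DMSO wells with peroxide and 100% = DMSO wells without peroxide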
AHR activator – human AHR activation; P35869; AHR-responsive luciferase reporter cells, luminescence; activation, % at 5 µM; actives 2.5% (n = 320,000); in the data active = activation above about 47%;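 note: 0% = vehicle wells and 100% = reference agonist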
NR3A LBD binder – modulates the human NR3A ligand-binding domain. Tm shift relative to glycine control, % at 25 µM. NR3A LBD differential scanning fluorimetry, Tm shift; 0% = protein alone, 100% = glycine-bound protein. actives 2.5% (n = 340,000);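 active = melting temperature shift of at least 10% of the positive control shift, at one fixed dose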
Mot1 SUMO dose – inhibits SUMO pathway, affecting Mot1-301 yeast growth; shares compounds with SUMO Mot1 rescue; S. cerevisiae Mot1-301 galactose growth, ATP luminescence, 24 h; -100 = growth of slx-deleted rescue strain; growth activity, percent, % at 42 µM; 2,300 tested, under 10 active;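 active = Signal drops as the depositor expects, and the fitted half-maximal dose is no more than ten times the top valid tested dose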;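 note: more negative values mean stronger growth rescue toward the control strain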
The depositor's hits bear a star. In the library only some 6.2% were active in any assay of this set; here they are far more common.

`CC(C)C(=O)NCCSc1c[nH]c2ccccc12` gave AI-2 QS modul 31, NTR1 ag -3, SUMO Mot1 rescue 598*, H9c2 protect -1, AHR activator 11, NR3A LBD binder -1 and Mot1 SUMO dose 0.
For C[C@@H](NC(=O)[C@@H]1Cc2ccccc2CN1C(=O)OC(C)(C)C)C(=O)NC1CCCCC1 the results were AI-2 QS modul 0, NTR1 ag -1, SUMO Mot1 rescue -18, H9c2 protect -3, AHR activator 0 and NR3A LBD binder -2.
O=C(O)CCSc1ccc([N+](=O)[O-])cc1[N+](=O)[O-] was read as AI-2 QS modul 17, NTR1 ag 3, SUMO Mot1 rescue 363*, H9c2 protect 0, AHR activator 2, NR3A LBD binder 1 and Mot1 SUMO dose -1.
For COc1ccc(-c2csc(NC(=O)CS(=O)(=O)c3ccc(F)cc3)n2)cc1OC the results were AI-2 QS modul 7, NTR1 ag 2, SUMO Mot1 rescue 555*, H9c2 protect 20, AHR activator 4, NR3A LBD binder -3 and Mot1 SUMO dose 0.
COC(=O)c1ccc(C(=S)NCC2(N(C)C)CCCCC2)cc1 was read as AI-2 QS modul -13, NTR1 ag 2, SUMO Mot1 rescue -13, H9c2 protect -4, AHR activator 0 and NR3A LBD binder 1.
For CC(C)(C)C(=O)Nc1ccc(C(=O)NCc2cccnc2)cc1 the results were AI-2 QS modul 19, NTR1 ag 0, SUMO Mot1 rescue 430*, H9c2 protect -5, AHR activator 2, NR3A LBD binder 0 and Mot1 SUMO dose 0.
Screening CCCc1nc(NCc2ccccc2)c(C#N)c2c1CCCC2 returned AI-2 QS modul 1, NTR1 ag 8, SUMO Mot1 rescue 789*, H9c2 protect -2, AHR activator 1, NR3A LBD binder -1 and Mot1 SUMO dose 0.
`COc1ccc(N(C(=O)c2ccncc2)S(=O)(=O)c2ccc(F)cc2)cc1` gave AI-2 QS modul 29, NTR1 ag 0, SUMO Mot1 rescue 451*, H9c2 protect 8, AHR activator 1 and Mot1 SUMO dose 0.
Screening COC(=O)C1=C(C)NC(C)=C(C(=O)OC)C1C(=O)OCc1nnc(-c2ccccc2Cl)o1 returned NTR1 ag -2, H9c2 protect 10 and NR3A LBD binder 1.
`CCCC(=O)Oc1c(S(=O)(=O)c2ccc(C)cc2)c(C)nn1C(C)(C)C` gave AI-2 QS modul 6, NTR1 ag 5, SUMO Mot1 rescue 635*, H9c2 protect -9, AHR activator -2, NR3A LBD binder 0 and Mot1 SUMO dose -1.
For O=C(CSc1nc(=O)n2ccccc2n1)N1CCN(c2ccccc2)CC1 the results were AI-2 QS modul 38, NTR1 ag 1, SUMO Mot1 rescue 559*, H9c2 protect 4, AHR activator 1, NR3A LBD binder 0 and Mot1 SUMO dose 1.
For COc1ccc([N+](=O)[O-])c2c(=O)ccoc12 the results were AI-2 QS modul 17, NTR1 ag 0, SUMO Mot1 rescue 585*, H9c2 protect 7, AHR activator -4, NR3A LBD binder -7 and Mot1 SUMO dose 0.
Cc1ccccc1-c1nnc(CN2CCC(C)CC2)o1 was read as AI-2 QS modul 18, NTR1 ag 2, SUMO Mot1 rescue 403*, H9c2 protect -7, AHR activator 0, NR3A LBD binder 1 and Mot1 SUMO dose 0.
`COc1ccc(N2C(=O)CC(NCc3cccs3)C2=O)cc1` (stereo not given) gave AI-2 QS modul 0, NTR1 ag 3, SUMO Mot1 rescue 359*, H9c2 protect 5, AHR activator 2, NR3A LBD binder 1 and Mot1 SUMO dose 1.
`CSc1nnc2c3cc(C)ccc3n(Cc3ccccc3)c2n1` gave AI-2 QS modul 8, NTR1 ag 2, SUMO Mot1 rescue 910*, H9c2 protect -8, AHR activator 12, NR3A LBD binder 0 and Mot1 SUMO dose 0.
For O=C(OCCCCOC(=O)c1ccccc1)c1ccccc1 the results were AI-2 QS modul 13, NTR1 ag 0, SUMO Mot1 rescue 529*, H9c2 protect 4, AHR activator -1, NR3A LBD binder 2 and Mot1 SUMO dose 0.
CCC(C)C(NC(=O)c1ccccc1NC(=O)c1ccc(OC)cc1)C(=O)NCCCn1ccnc1 (stereo not given) was read as AI-2 QS modul 190, NTR1 ag 0, SUMO Mot1 rescue 6, H9c2 protect -5, AHR activator 13 and NR3A LBD binder -1.
For CCc1ccc(Nc2ccc3nonc3c2[N+](=O)[O-])cc1 the results were AI-2 QS modul 3, NTR1 ag -1, SUMO Mot1 rescue 10, H9c2 protect -3, AHR activator -3 and NR3A LBD binder 0.
`Clc1ccc2nc(-c3ccc4c(c3)OCO4)cn2c1` gave AI-2 QS modul 4, NTR1 ag 4, SUMO Mot1 rescue 37, H9c2 protect -31, AHR activator 23 and NR3A LBD binder -1.
For CCCCCOC(=O)C1=C(C)N(C)C(=O)NC1c1cc(Br)c(O)c(OC)c1 (stereo not given) the results were AI-2 QS modul 20, NTR1 ag 0, SUMO Mot1 rescue 879*, H9c2 protect -1, AHR activator 0, NR3A LBD binder 1 and Mot1 SUMO dose 0.
CCOc1cc(N2CCOCC2)c(OCC)cc1NC(=O)c1ccc(S(=O)(=O)N2CC(C)OC(C)C2)cc1 (stereo not given) was read as H9c2 protect -1 and NR3A LBD binder -3.
O=C(NCC1CCOCC1)C1Cc2c(-c3ccccc3Oc3ccccc3)ccnc2O1 (stereo not given) was read as H9c2 protect 2.
CC1(C)Cc2c(c(N3CCCC3)nc3sc4c(N5CCN(CCO)CC5)ncnc4c23)CO1 was read as NTR1 ag 2, SUMO Mot1 rescue 707*, H9c2 protect 21, AHR activator -1, NR3A LBD binder -3 and Mot1 SUMO dose 0.
COC(=O)c1cc2c([nH]c3ccccc32)c(C)n1 was read as AI-2 QS modul 31 and NTR1 ag -1.
Screening NC(=O)C1CCN(C(=O)CC2(CC(=O)O)CCCCC2)CC1 returned AI-2 QS modul 7, NTR1 ag -1, SUMO Mot1 rescue -12, H9c2 protect 7, AHR activator 0 and NR3A LBD binder -1.
